Compounds without any hit were thinned out: in the full panel of roughly 79,000, 15% have a hit. Calls of active or inactive are those of the source. No stated cut-off is given here; in the data, active means growth inhibition above about 70%; inactive means the rest.
Tests used:
[1] = NCI Yeast Anticancer Drug Screen. Data for the rad50 strain (AID 155);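 further: 0% = growth of vehicle-only cultures of the same strain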; conditions: S. cerevisiae rad50 strain growth inhibition; at 50.0 µM; active compounds read high
In short: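 A DNA repair-deficient yeast mutant serves as the test organism; compound-induced growth inhibition is calculated against vehicle-treated cells.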

[2] = NCI Yeast Anticancer Drug Screen. Data for the mec2-1 strain (AID 157); conditions: S. cerevisiae mec2-1 strain, at 50.0 µM, active compounds read high
In short: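 Growth inhibition is read against vehicle-treated controls after compound exposure of the mec2-1 yeast strain, which is defective in DNA damage repair or cell cycle control.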

[3] = NCI Yeast Anticancer Drug Screen. Data for the sgs1 mgt1 strain (AID 161);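 further: 0% = growth of cultures given vehicle only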; conditions: S. cerevisiae sgs1 mgt1 strain, at 50.0 µM, active compounds read high
In short: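 Percent growth inhibition was derived by comparing compound-exposed mutant yeast with vehicle-exposed cultures. The strain carries alterations in DNA damage repair.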

[4] = NCI Yeast Anticancer Drug Screen. Data for the cln2 rad14 strain (AID 165);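 further: 0% = growth equal to vehicle treated cultures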; conditions: S. cerevisiae cln2 rad14 strain, at 50.0 µM, active compounds read high
In short: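 Growth inhibition, relative to vehicle-treated controls, is the read-out. The test organism is a yeast strain with defined genetic alterations, cln2 rad14.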

[5] = NCI Yeast Anticancer Drug Screen. Data for the bub3 strain (AID 167); conditions: S. cerevisiae bub3 mutant strain, at 50.0 µM, active compounds read high
In short: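 Inhibition values come from growth of compound-treated mutant yeast normalised to vehicle-treated controls.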

[6] = NCI Yeast Anticancer Drug Screen. Data for the mlh1 rad18 strain (AID 175); conditions: S. cerevisiae mlh1 rad18 strain growth inhibition; at 50.0 µM; active compounds read high
In short: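 Cells of a genetically altered yeast strain, deficient in DNA damage repair, were treated with compound. Their growth was then compared with that of vehicle-treated cultures to give inhibition.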

Measured: growth inhibition

C#Cc1nc(N)c2ncn(C3OC(COS(N)(=O)=O)C(O)C3O)c2n1 (configuration not stated)
inactive: [1] 17.1% | [2] 32.5% | [3] 7.9% | [4] 28.4% | [5] 10.3% | [6] 10.6%

CC(=O)Nc1ccccc1Sc1ccccc1
inactive: [1] -6.5% | [2] -17.1% | [3] 4.35% | [4] 15.1% | [5] 4.6% | [6] -20.9%

CCOC(=O)NCC(C)(C)N(C(=O)OCC)c1ccccc1
inactive: [1] -24.1% | [2] -42.1% | [3] -15.7% | [4] -9.95% | [5] -37.8% | [6] -7.7%

CCCCN(CCCC)/C(=C/C(=O)OC)C(=O)OC
inactive: [1] 20.1% | [2] 8.55% | [3] 10.1% | [4] 14.2% | [5] 26.9% | [6] 13.6%

CCCCCC(=O)OC
inactive: [1] 4.75% | [2] -8.15% | [3] -28.4% | [4] -17.1% | [5] -11.2% | [6] 10.8%

CC(c1ccccc1)C1CC(=O)N(C)C1=O (configuration not stated)
inactive: [1] 7.85% | [2] -15% | [3] 0.45% | [4] -19.9% | [5] -23.8% | [6] 2.35%

CC(=O)Nc1ccc2cc(-c3ccc(Cl)cc3)c3nnnn3c2n1
inactive: [1] 14.3% | [2] 4.85% | [3] 25.8% | [4] -53.1% | [5] 0.9% | [6] 17.8%

COc1cccc(-c2nsc(=O)o2)c1
inactive: [1] 41.5% | [2] 23.1% | [3] 24.3% | [4] -1.4% | [5] 52.6% | [6] 32.6%

CCOC(=O)/C=C/C1(CCOC(C)=O)CCCCC1
inactive: [1] 12.8% | [2] -27.8% | [3] -2.9% | [4] 21% | [5] -4% | [6] 14.9%

COc1cc2c(cc1OC)C(=O)C(C1CCCCC1)NC2 (configuration not stated)
inactive: [1] 20.7% | [2] 9.85% | [3] 8.9% | [4] 0.45% | [5] 16.1% | [6] 30.4%

CC1CC(NN(C)C)C2(C(N)=O)C(N)=NC(=O)C12C#N (configuration not stated)
inactive: [1] 5.45% | [2] 9.15% | [3] -23.9% | [4] 3.8% | [5] -24.7% | [6] -46.1%

CCOC(=O)c1[nH]cnc1N
inactive: [1] -17.1% | [2] 11.1% | [3] -2.55% | [4] -46.1% | [5] 1.15% | [6] -3.65%

COC(=O)NC1=Nc2ccc(Cl)cc2NS1
inactive: [1] 2.4% | [2] -10.2% | [3] -25.1% | [4] 2.05% | [5] 22.1% | [6] -4.65%

O=[N+]([O-])c1ccc(/C=C(/c2ccc([N+](=O)[O-])o2)S(=O)(=O)C(Cl)(Cl)Cl)cc1
active: [1] 96.7% | [2] 97.2% | [3] 98.3% | [4] 97.1% | [5] 90.1% | [6] 97.8%

CC1(C)C2CC3C(C2)C31C
inactive: [1] 1% | [2] 3.6% | [3] -10.2% | [4] 5.35% | [5] 1.3% | [6] -0.75%

O=[N+]([O-])c1ccc(OS(=O)(=O)O)cc1
inactive: [1] 17.8% | [2] 4.45% | [3] 20.5% | [4] -9.85% | [5] -4.1% | [6] 8.55%

CC(=O)Cc1nc(N)nc(Nc2ccc(Cl)c(Cl)c2)n1
inactive: [1] -8.9% | [2] 13.7% | [3] -10.1% | [4] -11.3% | [5] -13% | [6] -20.5%

CCCCOC(=O)CCCCCCCCC(=O)OCCCC
inactive: [1] 23.6% | [2] -9% | [3] 2.05% | [4] -14.1% | [5] 0.2% | [6] 28.4%

CCc1cccc(CC)c1N1C(=O)C(=O)C(C(C)=O)C1=O (configuration not stated)
inactive: [1] -4.05% | [2] -4.45% | [3] 7.6% | [4] -24.5% | [5] -1.25% | [6] 8.45%

CCOC(=O)C1=C(C)NC(=O)NC1c1ccc(OC)cc1OC (configuration not stated)
inactive: [1] -2.15% | [2] -25.6% | [3] -11.7% | [4] 18.6% | [5] -18% | [6] -6.5%

Cc1nc2ccccc2s1
inactive: [1] 25.1% | [2] 48.2% | [3] 7.9% | [4] 29% | [5] -1.35% | [6] 4.05%

C[N+]1(C)CCC(O)C(c2ccccc2)C1 (configuration not stated)
inactive: [1] -8.9% | [2] -0.45% | [3] -3.5% | [4] -22.5% | [5] -8.1% | [6] -0.7%

O=S(=O)(Cl)c1cccc2c(S(=O)(=O)Cl)cccc12
inactive: [1] 7% | [2] 2.15% | [3] 15.4% | [4] -40.5% | [5] -10.4% | [6] 16.2%

Cc1ccc(C(C(=O)O)C(Cl)(Cl)Cl)cc1 (configuration not stated)
inactive: [1] 6.7% | [2] -11% | [3] -0.75% | [4] 0.7% | [5] -6.45% | [6] 4.65%

O=NN(CC1(O)OCC(O)C(O)C1O)C(Cc1c[nH]c2ccccc12)C(=O)O (configuration not stated)
inactive: [1] -8.7% | [2] -22.9% | [3] -27.1% | [4] 2.1% | [5] -0.5% | [6] -4.8%

O=c1[nH]c(NCc2ccc(Cl)cc2)nc2nc[nH]c12
inactive: [1] 0.85% | [2] -3.85% | [3] -19.5% | [4] 12.2% | [5] -8.55% | [6] -46.4%

Cc1ccccc1S(=O)(=O)NC1c2ccccc2Oc2ccccc21
inactive: [1] -9.85% | [2] -3.7% | [3] -5.3% | [4] -12.1% | [5] 2.5% | [6] -7.9%

Nc1c(C(=O)Nc2cccc3c2C(=O)c2ccccc2C3=O)ccc2c1C(=O)c1ccccc1C2=O
inactive: [1] 35.1% | [2] 10.1% | [3] 43.3% | [4] 26.7% | [5] 2.75% | [6] 24%

CCCCCCCCCCOC(=O)c1ccccc1O
inactive: [1] -4.95% | [2] -7.15% | [3] 3.1% | [4] -111% | [5] 4.4% | [6] -10.4%

C[N+](C)(C)c1ccc2ccccc2n1
inactive: [1] -9.15% | [2] -1.6% | [3] -19.9% | [4] 1.15% | [5] -8.7% | [6] -2.7%

CCN(CCC#N)c1cccc(C)c1
inactive: [1] -12.2% | [2] 1.6% | [3] -5.75% | [4] 9.8% | [5] -16.8% | [6] -7.55%

N=C(N)n1ncc2c1CCCC2=O
inactive: [1] -17.4% | [2] 19.9% | [3] -6.1% | [4] -20.2% | [5] 6.1% | [6] 1.75%

CC(/C=N\NC(=S)SCc1ccccc1)=N/N=C(N)N
inactive: [1] 52.4% | [2] 50.2% | [3] 57.2% | [4] -3.7% | [5] 52.9% | [6] 64.6%

CC(C)=C/C(CC(O)(C(F)(F)F)C(F)(F)F)=N\O
inactive: [1] -17.2% | [2] 4.45% | [3] -6.5% | [4] 18.4% | [5] -15.8% | [6] -13.3%

Cc1ccc(S(=O)(=O)OCC2(COS(=O)(=O)c3ccc(C)cc3)CCC2)cc1
inactive: [1] -7.8% | [2] -7.75% | [3] 0.25% | [4] -8.95% | [5] 16% | [6] -15%

CN(C)Cc1nsc(N(C)C)n1
inactive: [1] -4.9% | [2] -9.1% | [3] -34.2% | [4] -50% | [5] -19.1% | [6] -13.2%

CC(=O)OCCOC(=O)Nc1ccccc1
inactive: [1] 0.05% | [2] -14.5% | [3] -13.9% | [4] -22.2% | [5] -2.55% | [6] -4.85%

CCC1N=C(N)N=C(N)N1c1ccc(Cl)c(Cl)c1 (configuration not stated)
inactive: [1] 16.2% | [2] 11.6% | [3] 9.25% | [4] -8.7% | [5] 10.7% | [6] 37.8%

CC(C)(C)c1c(C#N)nnc2cc(-c3ccccc3)nn12
inactive: [1] 7% | [2] 8.85% | [3] 21.9% | [4] 25.1% | [5] -17.3% | [6] 9.15%

CC(C)c1ccccc1OC(=O)c1cccc(Br)c1
inactive: [1] -19% | [2] -1.95% | [3] 0.35% | [4] -23.1% | [5] 13.9% | [6] 1.5%

CCC[N+](CCC)=c1ccc2nc3c(C)cc(N(CC)CC)cc3sc-2c1
inactive: [1] -60.6% | [2] -6.45% | [3] -20.6% | [4] -126% | [5] -130% | [6] -39.2%

O=C(c1cccc(C(=O)N2CCCC2)n1)N1CCCC1
inactive: [1] -11.4% | [2] -13.2% | [3] -1.7% | [4] -25.6% | [5] -15.5% | [6] -18.8%

— PubChem BioAssay (NCI)
